Holding throughout (conditions): mRNA level, 48 h; actives raise or lower the signal
Read-out in test [1]: 3-Hydroxy-3-Methylglutaryl-CoA Synthase 2 (HMGCS2), HMGCS2 (gene 3158)
In words: LTEA_HepaRG_HMGCS2: Life Technologies and Expression Analysis (LTEA) Assay for 3-Hydroxy-3-Methylglutaryl-CoA Synthase 2 (HMGCS2) using HepaRG (AID 2283504). The gist of the method:
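Human HepaRG cells in serum-free induction medium were exposed in duplicate for 48 h to 8-point half-log series from 100 uM top in 0.5% DMSO. HMGCS2 mRNA measured by TaqMan qRT-PCR, normalised to ACTB, GAPDH, POLR2A; bidirectional fit versus DMSO.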

Read-out in test [2]: HGF (gene 3082)
In words: LTEA_HepaRG_HGF: Life Technologies and Expression Analysis (LTEA) Assay for Hepatocyte Growth Facto (HGF) using HepaRG (AID 2283505). The gist of the method: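 Differentiated HepaRG cells in serum-free induction medium exposed 48 h in duplicate, 8 half-log concentrations from 100 uM in 0.5% DMSO. HGF mRNA by qRT-PCR, normalised to ACTB, GAPDH, POLR2A; bidirectional fitting.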

Read-out in test [3]: Insulin Like Growth Factor 1 (IGF1), IGF1 (gene 3479)
In words: LTEA_HepaRG_IGF1: Life Technologies and Expression Analysis (LTEA) Assay for Insulin Like Growth Factor 1 (IGF1) using HepaRG (AID 2283506). The gist of the method: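 Endpoint: IGF1 mRNA change by qRT-PCR, housekeeping-normalized, fitted bidirectionally relative to 0.5% DMSO vehicle. Human HepaRG cells were treated 48 h in serum-free induction medium, eight half-log concentrations topping at 100 uM.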

Read-out in test [4]: Intercellular Adhesion Molecule 1 (ICAM1), ICAM1 (gene 3383)
In words: LTEA_HepaRG_ICAM1: Life Technologies and Expression Analysis (LTEA) Assay for Intercellular Adhesion Molecule 1 (ICAM1) using HepaRG (AID 2283507). The gist of the method:
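Differentiated human HepaRG cells in serum-free induction medium exposed 48 h in duplicate to 8 half-log concentrations (top 100 uM, 0.5% DMSO). ICAM1 mRNA quantified by TaqMan qRT-PCR, normalized to ACTB, GAPDH and POLR2A; bidirectional fitting versus DMSO.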

Read-out in test [5]: Insulin-like growth factor-binding protein 1 (IGFBP1), IGFBP1 (gene 3484)
In words: LTEA_HepaRG_IGFBP1: Life Technologies and Expression Analysis (LTEA) Assay for Insulin-like growth factor-binding protein 1 (IGFBP1) using HepaRG (AID 2283508). The gist of the method: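 HepaRG cells, plated 48 h then switched to serum-free induction medium, exposed in duplicate for 48 h to 8-point half-log series from 100 uM in 0.5% DMSO. mRNA measured by qRT-PCR, normalized to ACTB/GAPDH/POLR2A; bidirectional fit versus DMSO.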

Read-out in test [6]: Interleukin 6 (IL6), IL6 (gene 3569)
In words: LTEA_HepaRG_IL6: Life Technologies and Expression Analysis (LTEA) Assay for Interleukin 6 (IL6) using HepaRG (AID 2283509). The gist of the method: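 Changes in IL6 mRNA, up or down relative to 0.5% DMSO controls, were derived from concentration-response curves in human HepaRG cells treated for 48 h at up to 100 uM, with ACTB, GAPDH and POLR2A as normalizers.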

Read-out in test [7]: Interleukin 6 Receptor (IL6R), IL6R (gene 3570)
In words: LTEA_HepaRG_IL6R: Life Technologies and Expression Analysis (LTEA) Assay for Interleukin 6 Receptor (IL6R) using HepaRG (AID 2283510). The gist of the method:
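In this HepaRG screen, test chemicals act on cells for 48 h at up to 100 uM (eight half-log points, duplicate wells). IL6R expression is quantified by qRT-PCR after normalization to ACTB, GAPDH and POLR2A, with DMSO as baseline.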

Read-out in test [8]: Potassium channel subfamily K member 1 (KCNK1), KCNK1 (gene 3775)
In words: LTEA_HepaRG_KCNK1: Life Technologies and Expression Analysis (LTEA) Assay for Potassium channel subfamily K member 1 (KCNK1) using HepaRG (AID 2283511). The gist of the method: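 Human HepaRG cultures receive test chemicals for 48 h in 0.5% DMSO, top concentration 100 uM with half-log dilutions. Induction or suppression of KCNK1 mRNA relative to DMSO is derived by bidirectional fitting of qRT-PCR data.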

Read-out in test [9]: Keratin 19 (KRT19), KRT19 (gene 3880)
In words: LTEA_HepaRG_KRT19: Life Technologies and Expression Analysis (LTEA) Assay for Keratin 19 (KRT19) using HepaRG (AID 2283512). The gist of the method: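 Differentiated HepaRG cells in serum-free induction medium, exposed 48 h in duplicate to 8 half-log concentrations up to 100 uM in 0.5% DMSO. KRT19 mRNA by qRT-PCR, normalized to ACTB, GAPDH, POLR2A; bidirectional fit vs DMSO.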

Read-out in test [10]: JUN Transcription Factor, JUN (gene 3725)
In words: LTEA_HepaRG_JUN: Life Technologies and Expression Analysis (LTEA) Assay for JUN Transcription Factor using HepaRG (AID 2283513). The gist of the method:
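Gene-expression endpoint: JUN mRNA (qRT-PCR, normalized to three reference genes) in HepaRG cultures treated 48 h with chemicals, duplicate wells, 100 uM maximum with half-log dilutions; bidirectional fitting relative to 0.5% DMSO.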

The source made the active and inactive calls. How the source made its calls: active means hit-call score of the fitted dose curve at least 0.9, where 1 is the maximum; inactive means score below 0.9.

As for `CN(C)[C@@H]1C(=O)C(C(N)=O)=C(O)[C@@]2(O)C(=O)C3=C(O)c4c(O)cccc4[C@@](C)(O)[C@H]3C[C@@H]12`, the compound was classed as inactive in [1], in test [2], in test [3], in test [4], in test [5] and in test [6]. Further, the result in [7], in test [8] and in test [9] was inactive.

For `CC(O)CCO` (configuration not stated), the outcome in test [1], in [2], in test [3], in test [4], in test [5] and in test [6] was inactive. The compound was classed as inactive in test [7], in test [8], in [9] and in test [10].

As for `Clc1ccccc1Cl`, the outcome in test [1], in [2], in test [3], in test [4], in [5] and in [6] was inactive. The result in [7], in test [8], in [9] and in test [10] was inactive.

By AC50 is commonly meant the concentration at which the activity in the assay is half-maximal. Turning to `CCOC(=O)[C@]1(c2ccccc2)Oc2ccccc2[C@@H]1N`, the AC50 in [1] was 77.3 µM (active); in [3], 80.2 µM (active); in test [5], 91.6 µM (active); in test [6], 84.8 µM (active); in test [10] it was 93.6 µM (active). In addition, the compound was classed as inactive in test [2], in test [4], in test [7], in [8] and in [9].

For `CCC12COCN1COC2`, the compound was classed as inactive in [1], in test [2], in [3], in test [4], in test [5] and in test [6]. Also, the result in [7], in test [8], in [9] and in [10] was inactive.

For the compound `OCCOCCO`, the call in [1], in [2], in test [3], in test [4], in test [5] and in [6] was inactive. Further, the result in [7], in test [8], in test [9] and in test [10] was inactive.

Consider `CO[C@@H]1[C@H](OC(=O)NC(=O)CCl)CC[C@]2(CO2)[C@H]1[C@@]1(C)O[C@@H]1CC=C(C)C`, for which the compound was classed as inactive in [1], in [2], in test [4], in [5], in test [6] and in test [7]. Also, the call in test [8], in test [9] and in [10] was inactive. Moreover, the AC50 in test [3] was 3.17 µM (active).

`CCN(CC)N=O`: the call in [1], in test [2], in test [3], in [4], in [5] and in test [6] was inactive. Besides, the call in [7], in test [8], in test [9] and in test [10] was inactive.

With `c1ccc2c(c1)oc1ccccc12`, the compound was called inactive in [1], in test [2], in test [3], in test [4], in test [5] and in [6]. Besides, the outcome in [7], in test [8], in test [9] and in [10] was inactive.

Turning to `C[N+](C)(C)CC1CO1` (configuration not stated), the compound was called inactive in test [1], in test [2], in test [3], in test [4], in test [5] and in test [6]. Further, the call in [8], in test [9] and in test [10] was inactive.

With `c1ccc(C2CO2)cc1` (configuration not stated), the result in [1], in [2], in test [3], in test [4], in [5] and in test [6] was inactive. Moreover, the outcome in test [8], in test [9] and in [10] was inactive.

For the compound `Cc1cccc(N)c1N`, the AC50 in [1] is 50 µM (active); in test [3] it was 50 µM (active); in test [5] it was 22.9 µM (active); in test [9] it was 21.3 µM (active). For the same compound, the result in test [2], in test [4], in [6], in [7], in [8] and in test [10] was inactive.

With `CCCCCOC(=O)c1ccccc1C(=O)OCCCCC`, the outcome in [1], in [2], in test [3], in test [4], in test [5] and in [6] was inactive. Besides, the outcome in test [7], in test [8], in [9] and in test [10] was inactive.

With `O=P(OCCCl)(OCCCl)OCCCl`, the outcome in [1], in [2], in test [3], in test [4], in test [5] and in [6] was inactive. Besides, the call in test [7], in test [8], in [9] and in test [10] was inactive.

`CC(C)(OOC(C)(C)c1ccccc1)c1ccccc1`: the compound was called inactive in test [1], in [2], in test [3], in test [4], in [5] and in [6]. For the same compound, the compound was called inactive in [8], in test [9] and in test [10].

Take `COP(=S)(OC)SCN1C(=O)c2ccccc2C1=O`: the compound was classed as inactive in test [1], in test [2], in test [3], in [4], in test [5] and in test [6]. In addition, the result in [7], in [8] and in test [10] was inactive.

With `CCCSC(=O)N(CCC)CCC`, the compound was called inactive in test [1], in test [2], in [3], in [4], in test [5] and in [6]. Moreover, the compound was classed as inactive in [7], in test [8], in [9] and in test [10].

Regarding `CNC(=O)Oc1cccc2c1OC(C)(C)C2`, in test [1], the AC50 was 38.8 µM (active). Moreover, the result in test [2], in [3], in [4], in test [5], in test [6] and in test [8] was inactive. Also, the outcome in test [9] and in test [10] was inactive.

`O=Cc1ccco1`: the result in test [1], in [2], in [3], in test [4], in test [5] and in test [6] was inactive. Also, the call in test [8], in test [9] and in [10] was inactive.

In the case of `O=C(O)C1C2CCC(O2)C1C(=O)O` (configuration not stated), the AC50 is 72.6 µM (active) in [1]; 73.6 µM (active) in test [3]; 93.3 µM (active) in test [5]; 16.5 µM (active) in test [6]; 50 µM (active) in test [9]; 24.7 µM (active) in [10]. Further, the compound was called inactive in [2], in test [4] and in test [8].
